# A selection: hits, their analogues and other compounds. The true share with any hit is near 3.8%.
# TIM10 inh – growth inhibitors of isogenic TIM10 control yeast, primary screen, counter-screen for tim10-1 yeast inhibitor project, luminescence, uHTS. S. cerevisiae TIM10 strain growth, BacTiter-Glo luminescence, 24 h. inhibition, % at 10 µM. 330,000 tested, 1.4% active;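 active = inhibition of 40% or more at the single tested concentration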;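 note: wild-type TIM10 isogenic control strain grown at permissive 25 °C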
# tim10-1 inh – growth inhibitors of tim10-1 mutant yeast, primary screen, luminescence, uHTS | S. cerevisiae tim10-1 ts strain growth, BacTiter-Glo, 24 h | inhibition, % at 20 µM | 330,000 tested, 2.2% active | AID 463190, 2010;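 active = inhibition of at least 40%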;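 note: mutant grown at 25 °C; 0% = DMSO wells with yeast and 100% = wells holding no yeast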
# B2AR ag – beta2AR agonists driving receptor internalization, primary screen, cell-based, FAP fluorogen, flow cytometry | Am2.2-beta2AR cells | response, % (no concentration beside the values) | 340,000 tested, 0.43% active | AID 504454, 2011;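 active = response above a set limit, near 3 SD of response in nonfluorescent compounds, cut at about 42% in these data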
# Target sequence (P07550 whole entry, looked up): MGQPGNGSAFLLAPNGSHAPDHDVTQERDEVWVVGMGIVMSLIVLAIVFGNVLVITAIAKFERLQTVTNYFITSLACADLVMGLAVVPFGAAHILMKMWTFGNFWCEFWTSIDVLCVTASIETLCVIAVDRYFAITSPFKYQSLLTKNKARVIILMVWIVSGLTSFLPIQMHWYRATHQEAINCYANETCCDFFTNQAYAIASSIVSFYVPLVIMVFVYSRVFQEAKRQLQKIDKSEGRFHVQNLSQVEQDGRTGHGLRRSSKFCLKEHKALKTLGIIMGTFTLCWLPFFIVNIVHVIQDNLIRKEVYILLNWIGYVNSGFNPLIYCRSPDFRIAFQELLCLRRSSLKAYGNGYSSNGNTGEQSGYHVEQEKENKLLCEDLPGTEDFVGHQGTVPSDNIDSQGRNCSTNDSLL
# tim23-1 inh – growth inhibitors of tim23-1 mutant yeast, primary screen, luminescence, uHTS. S. cerevisiae tim23-1 growth, BacTiter-Glo luminescence, 24 h. inhibition, % at 20 µM. 330,000 tested, 1.3% active;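 active = growth inhibition of the mutant yeast at or above 50%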;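 note: temperature-sensitive mutant grown at 25 °C; plate controls were DMSO-treated mutant yeast for no effect and medium wells lacking yeast for full effect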
# PfHsp90 set2 – growth inhibition of PfHsp90-expressing yeast, primary screen, antimalarial PfHsp90 inhibitor project, S. cerevisiae, BacTiter-Glo luminescence, single point, set 2. BacTiter-Glo ATP, 48 h; yeast lacking PDR1 and PDR3 efflux regulators. inhibition, % at 9.4 µM. 310,000 tested, 0.32% active. AID 504621, 2011;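 active = every replicate shows inhibition above about 80%, whatever the replicate mean, limit read from the data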;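 note: 0% = DMSO neutral controls and 100% = 20 µM radicicol positive controls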
# tim10-1 confirm – growth inhibitors of tim10-1 mutant yeast, confirmation, single concentration, luminescence, S. cerevisiae. shares compounds with tim10-1 inh. S. cerevisiae tim10-1 ts strain growth, BacTiter-Glo, 24 h. inhibition, % at 20 µM. 7,400 tested, 56% active. AID 463213, 2010;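 active = inhibition of yeast growth at or above a set limit in either of two repeat tests at 20 µM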;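 note: tim10-1 mutant grown at permissive 25 °C to find synthetic lethal compounds; 0% = DMSO yeast wells and 100% = medium wells without yeast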
# * = called active by the depositor; . = not tested or not shown.
SMILES,TIM10 inh,tim10-1 inh,B2AR ag,tim23-1 inh,PfHsp90 set2,tim10-1 confirm
O=C(COC(=O)CNS(=O)(=O)c1cccc(Br)c1)NC(=O)Nc1ccc2c(c1)OCCO2,.,.,0,.,10,.
Cc1nn(-c2ccccc2)c2c1CC(=O)Nc1ccccc1-2,.,.,10,.,-6,.
N/C(=N\OC(=O)c1ccccc1)c1ccccn1,18,24,-5,33,34,.
C=Cc1ncc(OC)c2c1[nH]c1ccccc12,22,44*,18,31,-26,37*
Cc1nc(-c2ccc(S(=O)(=O)Nc3ccc(Br)cc3F)cc2)co1,-4,4,9,7,-7,.
C/C(=N\NC(=O)c1ccc(Cl)c(Cl)c1)c1ccccn1,23,52*,0,49,-28,47*
Fc1ccc(CNC(=S)Nc2cccc(C(F)(F)F)c2)cc1,40,51*,10,31,-8,43*
C/C(=N\NC(N)=S)c1ccc(-n2ccnc2)cc1,-4,10,-2,15,-17,.
COc1cc(S(=O)(=O)NC2CCSc3ccccc32)ccc1NC(C)=O (stereo not given),-1,29,9,18,-22,.
Cc1ccc(C(=O)NCCN2C3=NC[C@H](Cc4ccc(O)cc4)N3C[C@H]2Cc2ccc(O)cc2)cc1Br,16,4,-3,7,11,.
Cc1cccc(-n2c(-c3csc(C)c3)n[nH]c2=S)c1,7,41*,1,19,5,14
Cc1cccc(Nc2nc(N)nc(-c3oc4ccccc4c3C)n2)c1,15,42*,8,41,23,10
CCOC(=O)C(=CNc1ccc(Cl)cn1)C(=O)OCC,-18,-2,-7,-7,10,.
CC(=O)N1CCN(Cc2nc3ccc(Cl)cc3n2CCO)CC1,4,-16,3,2,11,.
O=C(NN1C(=O)CSC1=S)c1cccnc1,2,-14,1,-4,.,.
O=C(c1ccc(O)cc1)c1ccc(Cl)cc1,-4,40,-3,39,5,26
CCOC(=O)CC(=O)CSc1nc2c(c(-c3cccs3)c1C#N)CCC2,26,42*,7,41,-4,33*
CCC1CCC2(CC1)NC(=O)N(CC(=O)NCc1ccccc1Cl)C2=O (stereo not given),-3,0,-6,-2,.,.
COc1ccccc1CN1CCC(CNS(=O)(=O)c2cc(-c3onc(C)c3C)ccc2OC)CC1,-2,11,11,-4,-13,.
C=C1CCC[C@]2(C)C[C@H]3OC(=O)C(CNCCN(C)C)[C@H]3CC12 (stereo not given in full),16,46*,9,33,-26,44*
N=C(N)c1ccc(Cl)cc1,16,-6,0,4,8,.
CN(C)CCCN(C(=O)c1ccc(S(=O)(=O)N2CCc3ccccc32)cc1)c1nc2ccc(Cl)cc2s1,19,43*,9,22,-27,34*
CN(C)c1nc(-c2ccccc2)nc(-c2ccc(Cl)cc2)c1C#N,2,-3,1,3,-3,.
Cc1c(Cl)cccc1NC(=O)c1nc(C)n(-c2cc(OC(C)C)c(Cl)cc2Cl)n1,30,43*,-3,26,2,26
CC(C)(C)C(=O)Nc1cccc(-c2nc3ccccc3c(=O)o2)c1,25,40*,2,37,-5,48*
SMILES,TIM10 inh,tim10-1 inh,B2AR ag,tim23-1 inh,PfHsp90 set2,tim10-1 confirm
CCCC(=O)NC(c1ccco1)c1cc(Cl)c2cccnc2c1O (stereo not given),21,50*,0,48,105*,24
CSc1cccc(NC(=O)c2ccc(NC3=NC4CS(=O)(=O)CC4S3)cc2)c1 (stereo not given),-8,-12,-5,-5,5,.
O=S(=O)(Nc1ccc(-n2cccc2)cc1)c1ccc(Cl)cc1Cl,33,48*,0,13,62,26
COC(=O)C1(Cc2ccc3c(c2)CCC3)Cc2ccc3c(c2C1=O)CCC3 (stereo not given),.,.,-4,.,6,.
Cc1nc(C)c(C(=O)NNS(=O)(=O)c2ccc3ccccc3c2)s1,2,16,-7,5,-18,.
CN1CCN(C(CNS(=O)(=O)c2ccc([N+](=O)[O-])cc2)c2ccc(F)cc2)CC1 (stereo not given),8,2,5,8,8,.
NC(=O)CC(NC(=O)c1ccc(Br)cc1)c1ccc(NC2CCCCCCC2)c([N+](=O)[O-])c1 (stereo not given),15,3,2,22,-6,.
CC1CCCC2(C1)NC(=S)N(c1ccccc1)N2 (stereo not given),-3,55*,-2,-3,11,-34
COc1ccc(C(=O)COC(=O)C(CCSC)NC(=O)COc2ccccc2)cc1 (stereo not given),2,14,7,19,-29,.
N#C/C(=C\c1ccncc1)C(=O)Nc1ccc(C(=O)O)cc1,7,-10,-1,2,-6,.
COc1ccccc1NC(=O)c1cc2c(CO)cnc(C)c2oc1=Nc1cc(OC)c(OC)c(OC)c1,-31,-18,32,-11,8,.
O=C1c2ccccc2S(=O)(=O)c2cc(C(=O)N(c3ccccn3)c3ccccn3)ccc21,-4,41*,-1,21,10,14
CC[n+]1ccccc1/C=C1\Sc2ccc(C)cc2N1C,6,41*,-187,24,6,12
O=S(=O)(c1ccc(Br)cc1Cl)N1CCN(CCO)CC1,-1,0,-7,-9,-28,.
O=C(c1ccccc1Br)N1N=C(c2ccccc2)CC1c1ccccc1F (stereo not given),29,50*,-5,46,-27,48*
CCN(CC)S(=O)(=O)c1ccc(C)c(NC(=O)/C=C/c2cccs2)c1,28,45*,-3,28,4,30*
Cc1nn(CCCC(=O)Nc2cc(Oc3ccc(F)cc3)cc([N+](=O)[O-])c2)c(C)c1[N+](=O)[O-],16,41*,-6,32,.,22
Cc1cc(O)c2c(c1)CC1C3CCC4CC(=O)CCC4(C)C3CC(=O)C21C (stereo not given),.,.,-2,.,-29,.
CC(Cl)C(=O)NC(=O)NC12CC3CC(CC(C3)C1)C2 (stereo not given),29,42*,2,45,2,26
CS(=O)(=O)N1CCC(C(=O)Nc2cc(Cl)c(Cl)cc2Cl)CC1,12,6,0,-1,-17,.
COc1ccccc1NS(=O)(=O)c1ccc(C(=O)N2CCN(c3ccccn3)CC2)cc1,0,8,-13,5,8,.

# Screening data deposited in PubChem by several laboratories.
